Calls of active or inactive are those of the source. Rule for the calls: active = hit-call score of the fitted dose curve at least 0.9, where 1 is the maximum; inactive = score below 0.9.
Legend:
[1] = ATG_CRE_CIS: Attagene CIS-FACTORIAL HepG2 Assay for human cAMP Responsive Element (CRE) binding protein 3 (AID 2282926); settings: HepG2 CRE cis-reporter, Attagene multiplexed mRNA; actives raise or lower the signal
How it was run: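 Multiplexed transcription-unit reporters transfected into HepG2; 24 h dosing; RT-PCR/capillary electrophoresis fluorescence read-out; bidirectional fit vs DMSO.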

[2] = target: CCAAT/enhancer-binding protein beta (Homo sapiens) (UniProt P17676); test: ATG_C_EBP_CIS: Attagene CIS-FACTORIAL HepG2 Assay for human CCAAT/Enhancer Binding Protein (C/EBP) beta (AID 2282927); settings: HepG2 Attagene cis-factorial transcription factor reporter; actives raise or lower the signal
Sequence of CCAAT/enhancer-binding protein beta (Homo sapiens) (P17676 whole entry, looked up): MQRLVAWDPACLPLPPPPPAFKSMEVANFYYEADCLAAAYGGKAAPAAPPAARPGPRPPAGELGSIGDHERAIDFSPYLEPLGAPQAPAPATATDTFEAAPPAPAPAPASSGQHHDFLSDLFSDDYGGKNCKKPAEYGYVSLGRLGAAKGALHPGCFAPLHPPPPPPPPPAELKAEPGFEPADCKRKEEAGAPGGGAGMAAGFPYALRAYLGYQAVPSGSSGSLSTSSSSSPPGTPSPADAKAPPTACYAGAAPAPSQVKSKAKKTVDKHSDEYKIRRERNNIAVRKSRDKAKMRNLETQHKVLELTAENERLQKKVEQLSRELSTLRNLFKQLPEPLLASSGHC
How it was run: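 Endogenous transcription factor activity in human liver HepG2 cells is inferred from induction of a CEBPB-linked reporter mRNA. Exposure lasts 24 h; activity is fitted in both directions relative to DMSO.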

[3] = ATG_CMV_CIS: Attagene CIS-FACTORIAL HepG2 Assay for human CMV (Internal Marker) (AID 2282928); settings: HepG2 CMV promoter reporter, transcription factor profiling; actives raise or lower the signal;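 note: endpoint acts as a background internal control marker rather than a target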
How it was run: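 Endogenous transcription factor activity read in HepG2 via transfected cis-promoter reporter units. After 24 h dosing, reporter mRNA measured by RT-PCR/capillary electrophoresis; gain or loss of signal fit relative to DMSO.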

[4] = ATG_DR4_LXR_CIS: Attagene CIS-FACTORIAL HepG2 Assay for human Liver X Receptor (LXR), DR4 submotif (AID 2282929); settings: HepG2 Attagene DR4 cis-reporter, mRNA transcription; actives raise or lower the signal
How it was run: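 DR4 cis-reporter in HepG2, 24 h exposure. Detection: RT-PCR, 6-FAM labelling, CE fragment analysis. Endpoint fitted bidirectionally, DMSO = baseline.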

[5] = target: Aryl hydrocarbon receptor (Homo sapiens) (UniProt P35869); test: ATG_Ahr_CIS: Attagene CIS-FACTORIAL HepG2 Assay for human Aryl Hydrocarbon Receptor (Ahr) (AID 2282930); settings: HepG2 AhR cis-factorial reporter transcription; actives raise or lower the signal
Sequence of Aryl hydrocarbon receptor (Homo sapiens) (P35869 whole entry, looked up): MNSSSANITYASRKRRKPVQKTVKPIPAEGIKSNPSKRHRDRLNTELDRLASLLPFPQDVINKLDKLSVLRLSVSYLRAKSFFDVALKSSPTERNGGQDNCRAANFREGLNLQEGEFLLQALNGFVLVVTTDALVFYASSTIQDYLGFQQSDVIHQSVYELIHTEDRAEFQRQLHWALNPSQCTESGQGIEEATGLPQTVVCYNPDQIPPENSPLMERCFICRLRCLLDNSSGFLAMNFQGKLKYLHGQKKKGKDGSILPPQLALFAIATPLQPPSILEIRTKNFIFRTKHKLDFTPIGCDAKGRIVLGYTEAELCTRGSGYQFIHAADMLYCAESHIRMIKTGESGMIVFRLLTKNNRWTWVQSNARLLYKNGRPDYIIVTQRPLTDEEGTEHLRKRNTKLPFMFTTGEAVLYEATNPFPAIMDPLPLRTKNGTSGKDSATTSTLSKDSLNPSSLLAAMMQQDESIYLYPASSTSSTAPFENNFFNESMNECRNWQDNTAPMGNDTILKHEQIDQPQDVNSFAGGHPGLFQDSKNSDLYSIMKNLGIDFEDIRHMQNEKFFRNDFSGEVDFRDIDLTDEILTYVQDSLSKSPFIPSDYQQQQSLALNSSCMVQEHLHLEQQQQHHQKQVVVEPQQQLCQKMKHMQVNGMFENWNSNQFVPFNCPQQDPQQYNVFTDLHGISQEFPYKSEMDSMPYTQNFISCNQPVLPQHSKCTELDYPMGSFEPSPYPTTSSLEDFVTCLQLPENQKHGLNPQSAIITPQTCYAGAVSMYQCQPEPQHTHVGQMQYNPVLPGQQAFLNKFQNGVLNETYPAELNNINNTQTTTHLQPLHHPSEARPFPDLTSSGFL
How it was run: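 Transient MRTU transfection of HepG2 → 24 h compound exposure → total RNA, oligo(dT) RT → PCR, 6-FAM extension, HpaI cut → CE fluorescence. DMSO = baseline; bidirectional curve fit.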

[6] = ATG_AP_2_CIS: Attagene CIS-FACTORIAL HepG2 Assay for human Activator Protein 2 (AP-2) (AID 2282932); settings: HepG2 AP-2 cis-reporter, Attagene transcription factor profiling; actives raise or lower the signal
How it was run: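 HepG2, transient MRTU transfection, cis-regulated reporters; 24 h compound exposure; RNA isolated, RT-PCR, 6-FAM labelling, HpaI digest, CE fluorescence. DMSO = negative control/baseline, bidirectional fit.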

[7] = ATG_BRE_CIS: Attagene CIS-FACTORIAL HepG2 Assay for human Bone Morphogenetic Protein (BMP) Response Element (BRE) (AID 2282933); settings: HepG2 BMP response element reporter, Attagene transcription factor profiling; actives raise or lower the signal
How it was run: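 A HepG2 multiplex reporter system measured inducible reporter mRNA 24 h post-dosing. Detection: RT-PCR, 6-FAM primer extension, HpaI digestion, capillary electrophoresis. Activity fitted bidirectionally relative to DMSO.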

[8] = target: Transcription factor E2F1 (Homo sapiens) (UniProt Q01094); test: ATG_E2F_CIS: Attagene CIS-FACTORIAL HepG2 Assay for human E2F Transcription Factor 1 (AID 2282935); settings: HepG2 Attagene cis-reporter, E2F reporter RNA transcripts; actives raise or lower the signal
Sequence of Transcription factor E2F1 (Homo sapiens) (Q01094 whole entry, looked up): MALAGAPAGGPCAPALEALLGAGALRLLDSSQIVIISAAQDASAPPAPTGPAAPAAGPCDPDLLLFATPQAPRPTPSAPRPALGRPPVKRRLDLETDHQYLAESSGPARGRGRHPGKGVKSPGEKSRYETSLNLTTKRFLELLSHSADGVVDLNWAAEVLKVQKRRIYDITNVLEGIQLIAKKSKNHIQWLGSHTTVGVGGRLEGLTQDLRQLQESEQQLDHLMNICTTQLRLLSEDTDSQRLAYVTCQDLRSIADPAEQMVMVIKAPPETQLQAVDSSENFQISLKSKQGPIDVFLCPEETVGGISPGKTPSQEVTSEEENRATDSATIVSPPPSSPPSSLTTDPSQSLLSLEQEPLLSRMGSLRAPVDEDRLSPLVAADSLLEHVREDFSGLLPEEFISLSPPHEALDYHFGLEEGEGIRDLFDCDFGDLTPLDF
How it was run: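 Cis-element reporter mRNA induction in transiently transfected HepG2, 24 h exposure. Activity fitted in both directions relative to DMSO negative control.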

[9] = ATG_E_Box_CIS: Attagene CIS-FACTORIAL HepG2 Assay for human Enhancer Box (E-box) (AID 2282936); settings: HepG2 E-box cis-reporter transcription, actives raise or lower the signal
How it was run: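 Cells: HepG2 (human liver), transient MRTU transfection. Exposure 24 h. RNA → oligo(dT) RT → PCR → 6-FAM label → HpaI → CE. Activity fitted both directions relative to DMSO.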

[10] = ATG_M_61_CIS: Attagene CIS-FACTORIAL HepG2 Assay for M61 Transcription Factor (Internal Marker) (AID 2282937); settings: HepG2 Attagene CIS-FACTORIAL M61 internal marker reporter; actives raise or lower the signal
How it was run: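 Background-control endpoint: HepG2 cells with cis-regulated reporter constructs, 24 h exposure, reporter mRNA detected via fluorescent primer extension and capillary electrophoresis; values from bidirectional fitting with DMSO baseline.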

[11] = ATG_EGR_CIS: Attagene CIS-FACTORIAL HepG2 Assay for human Early Growth Response 1 (EGR1) (AID 2282938); settings: HepG2 Attagene CIS-FACTORIAL EGR reporter mRNA; actives raise or lower the signal
How it was run: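 Endpoint derived by bidirectional fitting versus DMSO vehicle. Method: cis-promoter reporter units transfected into HepG2, 24 h dosing, RNA isolation, RT-PCR with 6-FAM primer extension and HpaI digestion, then capillary electrophoresis fluorescence detection.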

[12] = ATG_M_19_CIS: Attagene CIS-FACTORIAL HepG2 Assay for M19 Transcription Factor (Internal Marker) (AID 2282939); settings: HepG2 Attagene CIS-FACTORIAL M19 internal marker reporter; actives raise or lower the signal
How it was run: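 Chemical-treated HepG2 (24 h) with MRTU constructs; reporter transcripts detected by fluorescent RT-PCR fragment analysis on capillary electrophoresis. Internal background marker, DMSO as baseline.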

[13] = target: Hepatocyte nuclear factor 3-beta (Homo sapiens) (UniProt Q9Y261); test: ATG_FoxA2_CIS: Attagene CIS-FACTORIAL HepG2 Assay for human Forkhead box A2 (FOXA2) (AID 2282942); settings: HepG2 cis-reporter transcription factor activity, 24 h; actives raise or lower the signal
Sequence of Hepatocyte nuclear factor 3-beta (Homo sapiens) (Q9Y261 whole entry, looked up): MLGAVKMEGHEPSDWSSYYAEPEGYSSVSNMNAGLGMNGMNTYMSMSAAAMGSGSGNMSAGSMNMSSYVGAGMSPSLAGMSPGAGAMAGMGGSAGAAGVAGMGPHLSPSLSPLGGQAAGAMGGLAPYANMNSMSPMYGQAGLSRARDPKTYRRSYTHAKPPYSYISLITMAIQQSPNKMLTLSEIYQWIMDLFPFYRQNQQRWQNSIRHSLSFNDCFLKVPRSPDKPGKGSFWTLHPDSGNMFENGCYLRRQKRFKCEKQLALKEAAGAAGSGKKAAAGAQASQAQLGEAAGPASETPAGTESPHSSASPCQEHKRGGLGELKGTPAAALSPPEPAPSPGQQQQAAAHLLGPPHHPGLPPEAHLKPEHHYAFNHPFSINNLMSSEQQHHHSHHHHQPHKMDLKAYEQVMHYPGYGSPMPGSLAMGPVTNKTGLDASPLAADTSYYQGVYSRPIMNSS
How it was run: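 Measured: reporter mRNA induction or loss in HepG2 transiently carrying multiple cis-regulated reporter units, 24 h after dosing. Quantified by RT-PCR plus capillary electrophoresis, normalised to DMSO.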

[14] = ATG_FoxO_CIS: Attagene CIS-FACTORIAL HepG2 Assay for human Forkhead box O (FoxO) (AID 2282943); settings: HepG2 Attagene cis-reporter, FoxO element, mRNA; actives raise or lower the signal
How it was run: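 HepG2, transient MRTU transfection (cis element, endogenous TFs). Dose 24 h. TriZol RNA → oligo(dT) RT → PCR → 6-FAM primer extension → HpaI cut → CE. Gain/loss vs DMSO.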

[15] = ATG_GATA_CIS: Attagene CIS-FACTORIAL HepG2 Assay for human GATA Binding Protein (AID 2282944); settings: HepG2 GATA cis-element reporter, Attagene multiplex mRNA; actives raise or lower the signal
How it was run: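 Transfected cis-reporter HepG2 cells were treated with chemicals for 24 hours. Total RNA was then converted to cDNA, amplified with reporter-specific primers and analysed by fluorescent capillary electrophoresis, using DMSO-treated wells as baseline.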

[16] = ATG_GLI_CIS: Attagene CIS-FACTORIAL HepG2 Assay for human Zinc Finger Protein GLI1 (AID 2282945); settings: HepG2, Attagene cis-factorial reporter mRNA, GLI element; actives raise or lower the signal
How it was run: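 Bidirectional curve fits relative to DMSO, using reporter mRNA levels from RT-PCR plus capillary electrophoresis. Cells were HepG2 transiently carrying cis-regulated reporter constructs, harvested 24 h after dosing.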

[17] = ATG_Ets_CIS: Attagene CIS-FACTORIAL HepG2 Assay for human Erythroblast Transformation Specific (ETS) (AID 2282941); settings: HepG2 ETS cis-reporter transcription, actives raise or lower the signal
How it was run: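 Steps: transfect HepG2 with multiple reporter units; treat compound 24 h; isolate RNA, DNase-treat, reverse-transcribe; PCR-amplify, label with 6-FAM, digest with HpaI; separate by capillary electrophoresis. Activity fitted both directions versus DMSO.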

[18] = target: Retinoic acid receptor alpha (Homo sapiens) (UniProt P10276); test: ATG_DR5_RAR_CIS: Attagene CIS-FACTORIAL HepG2 Assay for human Retinoic Acid Receptor Alpha (RARE), DR5 submotif (AID 2282934); settings: HepG2 Attagene cis-factorial RARE DR5 reporter, mRNA; actives raise or lower the signal
Sequence of Retinoic acid receptor alpha (Homo sapiens) (P10276 whole entry, looked up): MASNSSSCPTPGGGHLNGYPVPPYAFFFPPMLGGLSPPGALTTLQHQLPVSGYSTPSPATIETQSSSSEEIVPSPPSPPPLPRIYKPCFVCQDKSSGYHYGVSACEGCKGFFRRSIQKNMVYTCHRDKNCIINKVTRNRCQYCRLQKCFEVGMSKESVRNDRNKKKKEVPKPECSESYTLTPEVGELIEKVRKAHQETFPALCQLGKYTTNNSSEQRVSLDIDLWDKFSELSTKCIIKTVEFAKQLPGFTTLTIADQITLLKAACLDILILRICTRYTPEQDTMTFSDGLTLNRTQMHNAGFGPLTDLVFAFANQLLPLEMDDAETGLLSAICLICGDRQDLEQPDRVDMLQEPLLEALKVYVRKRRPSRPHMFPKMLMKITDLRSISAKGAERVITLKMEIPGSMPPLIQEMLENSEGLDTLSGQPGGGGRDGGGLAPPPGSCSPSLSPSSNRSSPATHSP
How it was run: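 Transient MRTU transfection of HepG2; 24 h compound treatment; TriZol RNA, oligo(dT) RT, PCR, FAM labelling, capillary electrophoresis. Bidirectional fit vs DMSO. Endogenous TF activity at DR5 RARE.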

[19] = ATG_AP_1_CIS: Attagene CIS-FACTORIAL HepG2 Assay for human Activator Protein 1 (AP-1) (AID 2282931); settings: HepG2 Attagene cis-factorial AP-1 reporter mRNA; actives raise or lower the signal
How it was run: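 Cis-regulated reporter units transiently expressed in HepG2 report endogenous transcription-factor activity. Signal: reporter mRNA at 24 h, via RT-PCR and fluorescent capillary electrophoresis. Endpoint derived by bidirectional fitting, DMSO as negative control.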

[20] = ATG_ERE_CIS: Attagene CIS-FACTORIAL HepG2 Assay for Estrogen Response Element (ERE) (AID 2282940); settings: HepG2 ERE cis-reporter, Attagene RNA transcript; actives raise or lower the signal
How it was run: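 Human liver cells (HepG2) bearing transiently transfected, promoter-regulated reporter units were exposed 24 h. Reporter mRNA induction was detected by capillary electrophoresis of labelled RT-PCR products and fitted bidirectionally to DMSO.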

Measured: AC50

C=CCOc1nc(OCC=C)nc(OCC=C)n1
inactive: [1] | [2] | [4] | [5] | [6] | [7] | [8] | [9] | [10] | [11] | [12] | [13] | [14] | [15] | [16]
active: [3] 42.9 µM

CC(=O)OCc1ccc2c(c1)OCO2
inactive: [1] | [2] | [3] | [4] | [5] | [6] | [7] | [8] | [9] | [10] | [11] | [17] | [13] | [14] | [15] | [16]

O=C(O)c1cn(-c2ccc(F)cc2)c2cc(N3CCNCC3)c(F)cc2c1=O
inactive: [1] | [2] | [3] | [4] | [5] | [6] | [7] | [18] | [8] | [9] | [11] | [12] | [17] | [13] | [14] | [15] | [16]

CCCCNC(=O)NS(=O)(=O)c1ccc(N)cc1
inactive: [1] | [2] | [3] | [4] | [19] | [6] | [7] | [18] | [8] | [9] | [10] | [11] | [12] | [17] | [13] | [14] | [15] | [16]

CCOC(=S)SSC(=S)OCC
inactive: [1] | [2] | [3] | [4] | [5] | [19] | [6] | [8] | [10] | [11] | [20] | [17] | [13] | [14] | [15] | [16]

CC1=CCC(O)(C(C)C)CC1 (configuration not stated)
inactive: [1] | [2] | [3] | [4] | [5] | [19] | [6] | [8] | [9] | [10] | [20] | [17] | [13] | [15] | [16]

OCCCCCO
inactive: [1] | [2] | [3] | [4] | [5] | [6] | [7] | [8] | [9] | [10] | [11] | [12] | [17] | [13] | [15] | [16]

O=C(O)CCCCC1CCSS1 (configuration not stated)
inactive: [1] | [2] | [3] | [4] | [19] | [6] | [7] | [8] | [9] | [10] | [11] | [12] | [20] | [17] | [13] | [14] | [15] | [16]

Source: PubChem BioAssay (EPA / NIEHS)
